High-throughput results as filed in PubChem.
The list is not random: actives were taken first. Their share in the collection is about 12%.
WT yeast gro inh: growth inhibition of WT yeast, mitochondrial fusion screen | mitochondrial fusion phenotypic screen, WT strain | inhibition, % at 10 µM | 2.1% of 190,000 active | AID 1362; in the data active = inhibition above about 58%; tested in S. cerevisiae
Ins promoter up: MIN6 insulin promoter up-regulation; MIN6 insulin promoter-GFP reporter, high-content imaging; hits give high values; z-score at 5 µM; AID 1625; 0.3% of 190,000 active;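 active = z-score above 3 at 5 µM with at least 500 cells counted in the well; inconclusive = wells under 500 cells, flagged as cytotoxic or low count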
ROMK primary: modulates human ROMK potassium channel activity | B-score at 10 µM | P48048 | Tet-inducible ROMK, thallium flux fluorescence; actives lie on both sides | 2% of 130,000 active;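 active = signal ratio slope over the read window, or its plate-corrected B-score, at least 3 SD from the plate mean, either direction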;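 also: B-score of the F/F0 ratio slope over 7 to 12 s after thallium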
INS promoter inh: TRM-6 insulin promoter activity inhibition; TRM-6 cells (human fetal islet line), insulin promoter-eGFP reporter, imaging; reporter expression induced with tamoxifen; inhibition, % at 2 µM; 0.9% of 130,000 active;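 active = inhibition above the mean plus 3 SD, with well images judged a real hit on visual review, cut at about 60% in these data, passing the limit was not always enough; inconclusive = inhibition over the cutoff but images rejected on review; inactive = inhibition not above the cutoff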
L major viab: Leishmania major promastigote growth inhibition; Leishmania major promastigotes, resazurin fluorescence viability; inhibition, % at 10 µM; 9% of 200,000 active; in the data active = inhibition above about 50%;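 also: promastigotes grown with compound for 44 hours at 28 °C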
KCC2 mod: modulates chloride dependent transport by human KCC2 | 2.2% of 190,000 active | B-score of Tl+ flux slope (higher = more flux/activation; lower = inhibition) at 10 µM | Q9H2X9 | KCC2 cells, thallium flux FluoZin-2 fluorescence | AID 1456;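 active = thallium flux slope and its plate-corrected score both differing from the plate sample mean at a set confidence after two filtering rounds, in either direction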;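 also: slope of fluorescence scaled to starting intensity during 10 to 20 s after thallium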
Target sequence (Q9H2X9 whole entry, looked up): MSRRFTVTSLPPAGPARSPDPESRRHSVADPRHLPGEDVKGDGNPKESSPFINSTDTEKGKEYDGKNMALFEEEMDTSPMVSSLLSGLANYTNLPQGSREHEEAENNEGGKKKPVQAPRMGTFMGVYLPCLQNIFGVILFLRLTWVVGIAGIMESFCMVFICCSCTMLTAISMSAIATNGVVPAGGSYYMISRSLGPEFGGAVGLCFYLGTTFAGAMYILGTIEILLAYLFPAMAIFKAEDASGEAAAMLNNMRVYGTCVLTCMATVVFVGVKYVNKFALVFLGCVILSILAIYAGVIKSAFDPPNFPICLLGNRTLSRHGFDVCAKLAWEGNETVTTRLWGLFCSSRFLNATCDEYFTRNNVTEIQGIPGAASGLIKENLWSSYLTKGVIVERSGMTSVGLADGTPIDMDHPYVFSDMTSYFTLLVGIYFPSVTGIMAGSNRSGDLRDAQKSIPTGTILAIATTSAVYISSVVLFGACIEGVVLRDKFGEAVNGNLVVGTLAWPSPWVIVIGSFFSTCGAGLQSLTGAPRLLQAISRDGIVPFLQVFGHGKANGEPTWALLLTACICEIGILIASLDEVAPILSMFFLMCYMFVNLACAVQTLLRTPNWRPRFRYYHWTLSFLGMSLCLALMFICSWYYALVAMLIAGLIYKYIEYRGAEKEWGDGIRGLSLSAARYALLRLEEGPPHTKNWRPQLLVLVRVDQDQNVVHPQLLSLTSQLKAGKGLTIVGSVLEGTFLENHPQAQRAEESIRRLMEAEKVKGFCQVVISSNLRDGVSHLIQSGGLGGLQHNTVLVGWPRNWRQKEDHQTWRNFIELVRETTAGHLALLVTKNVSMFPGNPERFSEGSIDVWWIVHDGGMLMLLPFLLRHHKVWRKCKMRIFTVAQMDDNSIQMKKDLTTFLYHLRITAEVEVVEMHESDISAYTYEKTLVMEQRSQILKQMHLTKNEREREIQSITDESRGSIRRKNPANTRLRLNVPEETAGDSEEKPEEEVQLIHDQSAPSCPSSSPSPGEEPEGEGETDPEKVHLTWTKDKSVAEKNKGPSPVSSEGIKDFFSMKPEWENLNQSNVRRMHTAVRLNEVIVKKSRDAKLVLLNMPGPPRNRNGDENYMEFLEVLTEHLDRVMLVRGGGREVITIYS
ROMK retest: confirmation of human ROMK potassium channel modulators. shares compounds with ROMK primary. ROMK thallium flux, fluorescence ratio; hits give low values. normalized thallium flux (F/F0 slope) at 10 µM. AID 1917. 54% of 3,000 active;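 active = Flux at 10 µM at least 3 SD below or above vehicle control mean in one or both replicates; inconclusive = no clear call, values can overlap the other calls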
Each line names hits and unclear results; the compound was inactive in the other large screens (follow-up assays come after a bar, where shown).

COc1ccc(C(CC(=O)c2ccccc2)S(=O)(=O)c2ccc(C)cc2)cc1 (stereo not given)	none (no result: ROMK primary, INS promoter inh)
CCN(CC)C(=O)CSc1nnc(-c2cc3ccccc3cc2O)n1CC	none
COc1ccc(OC)c(/C=N/NC(=O)CNC(=O)c2ccc(S(=O)(=O)N3CCCC3)cc2)c1	none
CC(=O)Nc1ccc(N(C)C)cc1[N+](=O)[O-]	none (no result: ROMK primary, KCC2 mod)
O=C(COC(=O)c1ccc2c(c1)OCCO2)Nc1cccc(S(=O)(=O)N2CCOCC2)c1	none
Cc1ccc(/C=C(\C#N)C(=O)NCCN2CCOCC2)cc1	ROMK primary -3.2 | ROMK retest 0.06
COCCNc1nnc(SCC(=O)Nc2sc3c(c2C(=O)c2ccccc2)CCCC3)s1	none
O=C1CC(c2ccco2)CC2=C1C1c3ccccc3C(=O)N1c1ccccc1N2 (stereo not given)	ROMK primary 6.9 (no result: KCC2 mod) | ROMK retest 0.098
Nc1ccc2c(c1)Oc1ccccc1C=C2	ROMK primary -3.17 | ROMK retest inactive
CCCCc1cc(=O)oc2cc(C)cc(O)c12	L major viab 82 (no result: ROMK primary) | ROMK retest 0.054
O=C(NCC(c1cccs1)N1CCOCC1)c1ccccc1NS(=O)(=O)c1cc([N+](=O)[O-])ccc1Cl (stereo not given)	none (no result: ROMK primary, INS promoter inh) | ROMK retest 0.0676
C=CCN(c1ccccc1C(=O)NCC(=O)O)S(=O)(=O)c1ccc(C)cc1	none (no result: WT yeast gro inh, ROMK primary, INS promoter inh, L major viab, KCC2 mod)
CCC(CNc1cc(OC)cc2cccnc12)NC1CCCCC1 (stereo not given)	none (no result: WT yeast gro inh, ROMK primary, INS promoter inh, L major viab) | ROMK retest 0.054
COc1cc(C2C(C#N)=C(N)Oc3cc4c(cc32)OCO4)cc(OC)c1OC (stereo not given)	ROMK primary 4.7 (no result: Ins promoter up) | ROMK retest inactive
O=C1CCCCCN1Sc1ccccc1	none (no result: ROMK primary, INS promoter inh) | ROMK retest 0.043
COc1ccc(/C=C/CN2CCC(CO)(Cc3ccccc3Cl)CC2)cc1	ROMK primary -1.8, L major viab 96 (no result: Ins promoter up) | ROMK retest 0.063
CCCCCOc1ccc(CSC(=N)N)cc1[N+](=O)[O-]	WT yeast gro inh 77, L major viab 100 (no result: ROMK primary) | ROMK retest 0.052
COc1ccc(N(C(=O)/C=C/C(=O)Nc2cc(C)on2)C(C(=O)NC2CCCC2)c2ccccc2C)cc1 (stereo not given)	ROMK primary -6.44, L major viab 97.3 | ROMK retest 0.0575
CCOc1cc(/C=N/N=C(N)N)ccc1OCc1ccc(Cl)cc1	ROMK primary -3.9, L major viab 100 | ROMK retest 0.053
CCCN1C(=O)c2cc(C(=O)Nc3ccc(OC)cc3OC)ccc2C1Nc1ccc(OC)cc1OC (stereo not given)	ROMK primary -3.7 (no result: INS promoter inh) | ROMK retest inconclusive
CCOC(=O)c1cc2cc(OC)ccc2[nH]1	none | ROMK retest inactive
CN(C)CCN1C(=O)C(O)=C(C(=O)c2ccco2)C1c1ccccc1F (stereo not given)	none (no result: ROMK primary, KCC2 mod) | ROMK retest inactive
CC(C)(C)c1cc(OC(=O)c2ccncc2)ccc1O	none (no result: Ins promoter up)
O=C(CCCN1C(=O)c2ccccc2C1=O)NC1CCCCCC1	ROMK primary 1.2 | ROMK retest inactive
CCOc1ccc2oc(-c3ccccc3)c(C(=O)N3CCN(C)CC3)c2c1	none (no result: ROMK primary, INS promoter inh) | ROMK retest inconclusive
Cc1cc(C)n(-c2ccc(C(=O)OCC(=O)Nc3ccccc3[N+](=O)[O-])cc2)n1	none (no result: ROMK primary, INS promoter inh)
Cc1ccc(S(=O)(=O)NC(CCc2ccccc2)CC(=O)C(C)(C)C)cc1 (stereo not given)	none
C=CCOC(=O)C1=C(C)OC(N)=C(C#N)C1c1c(C)nn(-c2ccccc2)c1Cl (stereo not given)	ROMK primary -4.03 (no result: INS promoter inh) | ROMK retest 0.0593
Cn1c(-c2sc(=S)n(-c3ccccc3)c2N)nc2ccccc21	none (no result: ROMK primary)
CC1(C)Cc2c(C#N)c(N3CCN(C(=O)c4ccccc4)CC3)nc(-c3ccco3)c2CS1	none
COc1ccc(/C=C/C2=Nc3ccccc3NC(C)(C)C2)cc1OC	ROMK primary -7.8 (no result: WT yeast gro inh, INS promoter inh, L major viab) | ROMK retest 0.043
COc1ccc(C(=O)Nc2ccc(C(=O)NCCc3ccc(OC)c(OC)c3)cc2)cc1	ROMK primary 3.16 (no result: INS promoter inh) | ROMK retest inactive
O=S1CCCSC1c1cccnc1 (stereo not given)	none | ROMK retest inactive
CCC1SC2=NC(C)=C(C(=O)OCCOC)C(/C=C/c3ccccc3OC)N2C1=O (stereo not given)	none (no result: ROMK primary) | ROMK retest 0.059
